# Results as given in PubChem BioAssay (Tox21).
# Several values for one entry are separate records, joined by “and”; a condition that tells them apart may be missing. Equal values may be shown once. Results filed as inconclusive are left out. A call without a number means that no potency is given here. A structure can be active in one record and inactive in another. Activity calls are given as the source filed them. Unless noted, the call rests on the fitted dose curve.
# Assays:
# [1] = Nuclear factor erythroid 2-related factor 2/antioxidant responsive element (Nrf2/ARE) small molecule agonists: qHTS cell viability counter screen in human keratinocytes (AID 1919968; active means well fitted curve in the direction sought with a large enough effect in the repeat runs; an effect the other way counts as inactive or inconclusive; further: nearly all actives have a fitted effect of over 55% in size)
# Procedure, shortened: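 Cytotoxicity was multiplexed with the Nrf2/ARE luciferase assay in the same wells. Stably transfected HaCaT keratinocytes were treated with test compounds for 23 h at 37 C. Cell viability was then measured by CellTiter-Fluor fluorescence.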
# [2] = Nuclear factor erythroid 2-related factor 2/antioxidant responsive element (Nrf2/ARE) small molecule agonists: luciferase reporter gene qHTS assay in human keratinocytes (AID 1919969); further: nearly all actives have a fitted effect of over 35% in size; further: potency means the concentration at half of the fitted maximal effect
# [3] = G protein-coupled receptor (GPCR) small molecule agonists, calcium flux assay: HEK293 wild type cell line counter screen (AID 1920065)
# Procedure, shortened: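 Seed cells, incubate 18 h (37 C, 5% CO2); add calcium dye, 1 h at 37 C; pin-transfer compounds, ATP control or DMSO; read fluorescence 480/540 nm each second for 3 min.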
# [4] = p53 small molecule agonists, cell-based qHTS assay with human liver microsomes (AID 1963577)
# Procedure, shortened: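 p53RE-bla cells, 4,000/well, compound added after 5 h, with human liver microsomes 0.5 mg/mL and NADPH 0.5 mg/mL final; 16 h at 37 C, then LiveBLAzer 2 h RT, fluorescence.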
# [5] = p53 small molecule agonists, cell-based qHTS assay with human liver microsomes: qHTS cell viability counter screen (AID 1963579); further: nearly all actives have a fitted effect of over 45% in size
# Procedure, shortened: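 p53RE-bla cells, 4,000/well, dosed 5 hours after plating, with human liver microsomes (0.5 mg/mL final) plus NADPH (0.5 mg/mL final), 16 hours at 37 C. Viability read as CellTiter-Glo luminescence after 30 min at room temperature.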
# [6] = p53 small molecule agonists, cell-based qHTS assay with rat liver microsomes: qHTS cell viability counter screen (AID 1963580); further: nearly all actives have a fitted effect of over 45% in size
# Procedure, shortened: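 Cytotoxicity counter screen: intracellular ATP measured by CellTiter-Glo luminescence in the same wells as the beta-lactamase reporter read, on HCT-116 p53RE-bla cells exposed 16 h at 37 C to compounds with rat liver microsomes and NADPH, each 0.5 mg/mL final.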
# [7] = p53 small molecule agonists, cell-based qHTS assay: qHTS cell viability counter screen (AID 1963581); further: nearly all actives have a fitted effect of over 45% in size
# Procedure, shortened: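 Viability was counter-screened in parallel with the p53 agonist reporter by measuring intracellular ATP luminescence in the same HCT-116 p53RE-bla wells after 16 h compound treatment at 37 C.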
# [8] = p53 small molecule agonists, cell-based qHTS assay (AID 1963582; active means well fitted activation curve with a large enough effect in the signal ratio in the repeat runs, not every such curve was filed as active; the % refers to the signal ratio)
# Procedure, shortened: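 Cells carrying a p53-responsive bla reporter are treated with test compounds for 16 h at 37 C; beta-lactamase activity is then detected with LiveBLAzer B/G FRET substrate after 2 h at room temperature.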
# [9] = target: 5-hydroxytryptamine receptor 2A (Homo sapiens) (UniProt P28223); assay: 5-hydroxytryptamine receptor 2A (HTR2A) small molecule antagonists, cell-based qHTS assay (AID 1963586); further: nearly all actives have a fitted effect of over 45% in size
# Procedure, shortened: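 CHO cells stably expressing human HTR2A were plated for 18 h at 37 C, then loaded with calcium dye for 1 h. Compounds were preincubated 5 min at room temperature before DOI (4 nM solution) was added. Kinetic fluorescence was read for 3 min.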
# [10] = target: 5-hydroxytryptamine receptor 2A (Homo sapiens) (UniProt P28223); assay: 5-hydroxytryptamine receptor 2A (HTR2A) small molecule agonists, cell-based qHTS assay (AID 1963587); further: nearly all actives have a fitted effect of over 30% in size; further: potency means the concentration at half of the fitted maximal effect
# Procedure, shortened: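 CHO cells stably expressing human HTR2A, plated 18 h, loaded with calcium dye 1 h at 37 C. Agonist mode: compounds added and intracellular calcium fluorescence recorded kinetically for 2 min at 1 sec intervals.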
# [11] = target: Muscarinic acetylcholine receptor M1 (Homo sapiens) (UniProt P11229); assay: Cholinergic receptor muscarinic 1 (CHRM1) small molecule antagonists, cell-based qHTS assay (AID 1963588); further: nearly all actives have a fitted effect of over 40% in size
# Procedure, shortened: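 Compounds were tested at 15 concentrations in three independent runs. Dye-loaded CHRM1-CHO cells were exposed 5 min at room temperature before stimulation by acetylcholine added at 50nM. Intracellular calcium was read kinetically on FDSS for 3 min.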
# [12] = target: Muscarinic acetylcholine receptor M1 (Homo sapiens) (UniProt P11229); assay: Cholinergic receptor muscarinic 1 (CHRM1) small molecule agonists, cell-based qHTS assay (AID 1963589); further: nearly all actives have a fitted effect of over 35% in size; further: potency means the concentration at half of the fitted maximal effect
# Procedure, shortened: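 Cells were plated and incubated 18 h at 37 C/5% CO2, loaded with calcium dye for 1 h at 37 C, then treated with compounds in DMSO. Fluorescence was recorded kinetically at 1 sec intervals.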
# [13] = cAMP Responsive Elements (CRE) small molecule agonists, cell-based qHTS assay (AID 1963590)
# Procedure, shortened: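 Cells carrying a CRE-driven beta-lactamase reporter (HEK 293T) are seeded, incubated overnight (18 h), and treated with test compounds for 3 h at 37 C; reporter activity is then detected with a FRET substrate after 2 h at room temperature.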
# [14] = cAMP Responsive Elements (CRE) small molecule antagonists, cell-based qHTS assay (AID 1963591; active means well fitted inhibition curve with a large enough effect in the signal ratio in the repeat runs, not every such curve was filed as active; the % refers to the signal ratio)
# Procedure, shortened: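 Cells (CRE-bla HEK 293T, DMEM with 10% dialyzed FBS and 25 mM HEPES) are seeded and incubated 18 h. Compounds are added with NKH477 agonist at 0.25 uM final for 3 h, then FRET substrate for 2 h.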
# [15] = target: Beta-2 adrenergic receptor (Homo sapiens) (UniProt P07550); assay: Adrenergic beta2 receptor (ADRB2) small molecule antagonists, cell-based qHTS assay (AID 1963592); further: series mostly up to about 92 µM; nearly all actives have a fitted effect of over 50% in size
# Procedure, shortened: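 Assay format: CHO-ADRB2 cells, 18-20hr seeding at 37C/5% CO2, then compound plus 1nM isoproterenol agonist mix for 0.5hr RT. Homogeneous time-resolved fluorescence cAMP detection after 1hr, expressed as 665/615 nm ratio.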
# [16] = target: D(2) dopamine receptor (Homo sapiens) (UniProt P14416); assay: Dopamine D2 receptor (DRD2) small molecule agonists, cell-based qHTS assay (AID 1963594); further: nearly all actives have a fitted effect of over 35% in size
# Procedure, shortened: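 HEK293 cells stably expressing human DRD2, pre-treated with PDE inhibitor Ro20-1724 (0.1 mM final) and compound 10 min at room temperature, then stimulated with NKH477 (200nM […]) for 30 min. cAMP read by HTRF (665/620 nm).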
# [17] = target: D(2) dopamine receptor (Homo sapiens) (UniProt P14416); assay: Dopamine D2 receptor (DRD2) small molecule antagonists, cell-based qHTS assay (AID 1963595; active means well fitted inhibition curve with a large enough effect in the signal ratio in the repeat runs, with a control signal flat; the % refers to the signal ratio)
# Procedure, shortened: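 DRD2-HEK293; 0.1 mM Ro20-1724; cpd 10 min RT; NKH477 200 nM + quinpirole 12 nM, 30 min RT; HTRF cAMP (cAMP-d2/anti-cAMP cryptate), 665/620 nm ratio after 1 h.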
# [18] = target: KiSS-1 receptor (Homo sapiens) (UniProt Q969F8); assay: Human kisspeptin (KISS1R) small molecule agonists, calcium flux assay in KISS1R-HEK293 cells (AID 1920064; active means well fitted curve in the direction sought with a large enough effect in the repeat runs; an effect the other way counts as inactive or inconclusive)
# Procedure, shortened: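 Agonist activity is monitored as intracellular calcium rise in engineered HEK293 cells carrying human KISS1R. Cells are dye-loaded for 1 h at 37 C before compound addition, and fluorescence is recorded for 3 min.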
# [19] = p53 small molecule agonists, cell-based qHTS assay with rat liver microsomes (AID 1963578)
# Procedure, shortened: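 p53RE-bla cells, 4,000/well, pre-incubated 5 h, then given compounds plus rat liver microsomes (0.5 mg/mL final) and NADPH (0.5 mg/mL final). Incubation 16 h at 37 C; beta-lactamase reporter read by LiveBLAzer fluorescence after 2 h at room temperature.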
# [20] = target: Beta-2 adrenergic receptor (Homo sapiens) (UniProt P07550); assay: Adrenergic beta2 receptor (ADRB2) small molecule agonists, cell-based qHTS assay (AID 1963593);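 further: CHO cells stably overexpressing human ADRB2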
# Procedure, shortened: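 CHO cells stably over-expressing ADRB2 were plated overnight at 37C, then dosed with compounds plus a stimulation mix containing 100uM IBMX and 25uM Ro-20-1724 for 0.5hr at room temperature. cAMP was measured by HTRF competition, 1hr.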
# Sequence of 5-hydroxytryptamine receptor 2A (Homo sapiens) (P28223 whole entry, looked up): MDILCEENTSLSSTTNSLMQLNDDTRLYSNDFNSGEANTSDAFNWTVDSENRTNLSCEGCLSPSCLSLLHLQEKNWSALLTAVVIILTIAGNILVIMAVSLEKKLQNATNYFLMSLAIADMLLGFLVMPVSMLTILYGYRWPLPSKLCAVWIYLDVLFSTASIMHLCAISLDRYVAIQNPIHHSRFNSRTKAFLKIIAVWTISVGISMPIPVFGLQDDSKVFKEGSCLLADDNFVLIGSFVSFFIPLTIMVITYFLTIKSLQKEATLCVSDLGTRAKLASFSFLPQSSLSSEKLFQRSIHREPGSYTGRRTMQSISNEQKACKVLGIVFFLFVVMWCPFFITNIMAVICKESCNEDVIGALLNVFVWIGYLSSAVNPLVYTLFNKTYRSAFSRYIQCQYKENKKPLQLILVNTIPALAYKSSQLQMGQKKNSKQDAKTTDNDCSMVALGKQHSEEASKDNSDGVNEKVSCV
# Sequence of D(2) dopamine receptor (Homo sapiens) (P14416 whole entry, looked up): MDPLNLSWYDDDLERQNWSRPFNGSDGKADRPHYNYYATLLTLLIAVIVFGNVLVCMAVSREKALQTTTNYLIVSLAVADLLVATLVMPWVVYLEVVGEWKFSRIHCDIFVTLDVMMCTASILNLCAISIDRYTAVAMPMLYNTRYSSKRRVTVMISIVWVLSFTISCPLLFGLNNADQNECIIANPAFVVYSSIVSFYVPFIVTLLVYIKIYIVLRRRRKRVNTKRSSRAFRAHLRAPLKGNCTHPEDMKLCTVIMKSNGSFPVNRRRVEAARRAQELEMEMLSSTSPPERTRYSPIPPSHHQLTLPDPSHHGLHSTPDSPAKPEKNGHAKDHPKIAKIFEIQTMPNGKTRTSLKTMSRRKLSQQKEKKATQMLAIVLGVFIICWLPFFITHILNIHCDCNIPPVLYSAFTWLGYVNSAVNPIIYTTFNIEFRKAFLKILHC
# Sequence of Beta-2 adrenergic receptor (Homo sapiens) (P07550 whole entry, looked up): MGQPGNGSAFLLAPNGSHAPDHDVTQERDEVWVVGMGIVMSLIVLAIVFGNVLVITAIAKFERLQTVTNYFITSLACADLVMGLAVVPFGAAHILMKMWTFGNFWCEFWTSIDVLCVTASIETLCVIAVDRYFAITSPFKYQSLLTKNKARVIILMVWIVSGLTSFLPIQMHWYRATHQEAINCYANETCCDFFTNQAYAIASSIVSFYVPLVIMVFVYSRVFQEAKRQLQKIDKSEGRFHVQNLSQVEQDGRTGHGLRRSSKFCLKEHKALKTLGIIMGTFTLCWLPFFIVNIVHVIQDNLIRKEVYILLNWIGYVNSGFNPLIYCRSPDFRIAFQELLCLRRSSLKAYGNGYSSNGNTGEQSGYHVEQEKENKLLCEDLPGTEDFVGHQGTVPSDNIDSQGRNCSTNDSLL
# Sequence of Muscarinic acetylcholine receptor M1 (Homo sapiens) (P11229 whole entry, looked up): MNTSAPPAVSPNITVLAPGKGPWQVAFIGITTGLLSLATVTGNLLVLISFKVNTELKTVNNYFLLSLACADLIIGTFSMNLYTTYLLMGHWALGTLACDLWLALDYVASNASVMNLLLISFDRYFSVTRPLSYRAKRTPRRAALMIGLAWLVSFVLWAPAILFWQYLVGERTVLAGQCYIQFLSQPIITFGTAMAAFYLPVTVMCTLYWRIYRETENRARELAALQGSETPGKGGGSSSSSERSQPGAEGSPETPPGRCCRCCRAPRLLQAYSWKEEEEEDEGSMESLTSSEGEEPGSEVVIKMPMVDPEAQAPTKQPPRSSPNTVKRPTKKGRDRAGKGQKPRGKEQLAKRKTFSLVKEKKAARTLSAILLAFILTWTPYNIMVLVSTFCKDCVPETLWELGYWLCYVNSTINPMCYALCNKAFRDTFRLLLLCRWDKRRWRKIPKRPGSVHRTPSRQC
# Sequence of KiSS-1 receptor (Homo sapiens) (Q969F8 whole entry, looked up): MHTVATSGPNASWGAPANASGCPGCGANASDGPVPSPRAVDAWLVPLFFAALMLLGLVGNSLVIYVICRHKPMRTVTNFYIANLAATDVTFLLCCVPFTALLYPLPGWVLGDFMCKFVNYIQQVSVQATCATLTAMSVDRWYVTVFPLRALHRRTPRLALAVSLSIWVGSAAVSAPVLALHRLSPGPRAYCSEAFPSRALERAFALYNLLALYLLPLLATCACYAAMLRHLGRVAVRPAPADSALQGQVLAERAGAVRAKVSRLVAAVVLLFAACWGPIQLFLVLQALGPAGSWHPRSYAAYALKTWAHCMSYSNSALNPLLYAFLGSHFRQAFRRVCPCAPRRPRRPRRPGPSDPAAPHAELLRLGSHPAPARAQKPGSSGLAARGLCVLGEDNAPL
Compound,Potency [1],Potency [2],Potency [3],Potency [4],Potency [5],Potency [6],Potency [7],Potency [8],Potency [9],Potency [10],Potency [11],Potency [12],Potency [13],Potency [14],Potency [15],Potency [16],Potency [17],Potency [18],Potency [19],Potency [20]
CC(C)(C)c1ccc(C(=O)CCCCl)cc1,inactive,23.7 µM (active),inactive,inactive,inactive,inactive,inactive,inactive,inactive,inactive,inactive,inactive,inactive,inactive,inactive,inactive,inactive,,,
C/C=C/C(=O)CCCC,inactive,inactive,inactive,inactive,inactive,inactive,inactive,inactive,inactive,inactive,inactive,,inactive,inactive,inactive,inactive,inactive,,,
CO/N=C(/C(=O)N[C@@H]1C(=O)N2C(C(=O)O)=C(COC(N)=O)CS[C@H]12)c1ccco1,inactive,inactive,inactive,inactive,inactive,inactive,inactive,inactive,inactive,inactive,inactive,inactive,inactive,inactive,inactive,inactive,inactive,inactive,inactive,inactive
CN(C(=O)c1c(O)c2ccccc2n(C)c1=O)c1ccccc1,inactive,inactive,inactive,inactive,inactive,inactive,inactive,inactive,inactive,inactive,,inactive,inactive,inactive,inactive,inactive,inactive,,,inactive
Nc1ccc(N)c(Cl)c1,inactive,54.4 µM (active) and 27.3 µM (active),inactive,inactive,inactive,inactive,inactive,inactive,inactive,inactive and 21.9 µM (active),inactive,inactive and 43.6 µM (active),,,,,,inactive,inactive,
CC(C)(O)C#CC(C)(C)O,inactive,inactive,inactive,,inactive,inactive,inactive,inactive,inactive,inactive,inactive,inactive,inactive,inactive,inactive,inactive,inactive,,,
O=C1Nc2ccccc2C1(c1ccc(O)cc1)c1ccc(O)cc1,inactive,386 nM (active) and 841 nM (active),,,inactive,inactive,,,inactive,,inactive,inactive,inactive,inactive,inactive,inactive,inactive,,,
NS(=O)(=O)c1ccccc1OC(F)(F)F,inactive,inactive,,inactive,inactive,inactive,inactive,inactive,inactive,inactive,inactive,inactive,inactive,inactive,inactive,inactive,inactive,,inactive,
